Test results as given in PubChem BioAssay AID493194 (Broad Institute, 2011).
Entries with a potency or affinity are not part of this list. Records with an inconclusive call do not appear. Active and inactive are the calls of the source.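 How the source made its calls: active means a valid curve of falling signal whose half-effect concentration is at most ten times the top tested dose; inconclusive means flat curve at 30 to 70% inhibition, or poor fit; inactive means signal rise, flat within 30%, or potency beyond limit.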

target: Scavenger receptor class B member 1 (Mus musculus) (UniProt Q61009); assay: inhibitors of SR-BI mediated HDL lipid uptake, dose response, ldlA[mSR-BI] cells, fluorescence, cherry pick (AID 493194); details: CHO ldlA[mSR-BI] DiI-HDL uptake fluorescence, 3 h; series mostly up to 35 µM;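 further: CHO cells lacking LDL receptor and overexpressing mouse SR-BI; cellular uptake of fluorescently labeled HDL measured as cell fluorescence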
Sequence (Q61009 whole entry, looked up): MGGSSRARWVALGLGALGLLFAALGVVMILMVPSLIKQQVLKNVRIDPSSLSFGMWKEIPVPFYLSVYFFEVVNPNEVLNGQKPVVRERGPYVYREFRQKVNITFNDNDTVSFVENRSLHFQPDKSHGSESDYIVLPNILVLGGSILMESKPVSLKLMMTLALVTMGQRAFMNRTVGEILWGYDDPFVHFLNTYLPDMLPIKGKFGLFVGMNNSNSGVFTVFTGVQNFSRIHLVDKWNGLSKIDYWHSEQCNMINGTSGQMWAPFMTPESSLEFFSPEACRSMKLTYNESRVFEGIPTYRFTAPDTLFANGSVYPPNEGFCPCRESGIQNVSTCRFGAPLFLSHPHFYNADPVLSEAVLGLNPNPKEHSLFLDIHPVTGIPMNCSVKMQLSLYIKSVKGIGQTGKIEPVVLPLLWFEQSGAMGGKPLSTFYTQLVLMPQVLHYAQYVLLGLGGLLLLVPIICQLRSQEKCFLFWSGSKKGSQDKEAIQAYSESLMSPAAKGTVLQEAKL

Compound | outcome
O=C(c1ccc(-n2nc(C(F)(F)F)c3c2CCCC3)cc1)N1CCOCC1 | inactive
Cc1ccc(-n2nc(C)c3c(C(=O)OCC(=O)N(C)C4CCS(=O)(=O)C4)cc(-c4ccccc4)nc32)cc1 (stereo not drawn) | inactive
Cc1cc2oc(=O)cc(CN3CCN(C/C=C/c4ccccc4)CC3)c2cc1O | inactive
CCOC(=O)c1cccc(NC(=O)Nc2cc(OC)ccc2OC)c1 | inactive
CCOC(=O)CSc1c(-c2ccc(Cl)cc2)[nH]c2ccccc12 | inactive
COc1cc2c(C#CCCCO)c(-c3ccsc3)oc(=O)c2cc1OC | inactive
COc1ccc(-c2nc(-c3ccc(O)cc3O)cs2)cc1OC | inactive
COc1ccccc1NC(=O)CN1CCN(CC(=O)Nc2ccc(C)c(F)c2)CC1 | inactive
NC(=O)c1cc(-c2ccccc2)sc1NC(=O)CN1CCCCC1 | inactive
O=C(C[C@@H]1C/C=C\C[C@H](NC(=O)OCC2c3ccccc3-c3ccccc32)C(=O)O[C@H](c2ccccc2)CNC1=O)NCCO | inactive
CCOC(=O)c1c(C)n(-c2ccc(C)cc2)c2c(CC(C)=O)c(Br)c(OC)c(O)c12 | inactive
COc1ccc(CCNC(=O)c2ccc3c(c2)N(Cc2ccc(C)cc2)CCS3)cc1OC | inactive
CN(Cc1ccc(OC(F)F)cc1)C(=O)c1ccccc1Sc1ccccc1C#N | inactive
CC(C)[C@H](NC(=O)c1ccco1)C(=O)OCC(=O)c1ccc2c(c1)NC(=O)CO2 | inactive
CCCC(=O)Nc1ccc(Cl)c(NC(=O)c2cccc(OC)c2)c1 | inactive
CCCCC(=O)Nc1nc(C)c(-c2csc(Nc3ccc(Cl)cc3)n2)s1 | inactive
CCOC(=O)C1CCCN(S(=O)(=O)NC[C@H]2O[C@@H](n3cnc4c(N)ncnc43)[C@H](O)[C@@H]2O)C1 (stereo partly drawn) | inactive
Cc1cc(C(=O)COC(=O)c2ccc(Cl)c(S(N)(=O)=O)c2)c(C)n1C1CC1 | inactive
COCCOC(=O)c1[nH]c2c(c1C)C(=O)CC(c1ccco1)C2 (stereo not drawn) | inactive
Cc1cc(C)nc(Nc2n[nH]c(-c3ccc(C(C)(C)C)cc3)n2)n1 | inactive
CC[C@]12c3[nH]c4cc(-c5ccco5)ccc4c3CCN1C(=O)[C@@H](CC(=O)NCc1ccc(OC)c(OC)c1)C[C@@H]2C(=O)N1CCN(C(=O)c2ccco2)CC1 | inactive
CCCCC(=O)Nc1cccc(NC(=O)c2ccccc2Br)c1 | inactive
CSc1ccccc1OCc1cc(C(=O)N(C)Cc2c(C)n[nH]c2C)no1 | inactive
